Source: PubChem BioAssay (Tox21)
Records with an inconclusive call do not appear. Active and inactive are the calls of the source. Unless noted, calls come from the whole dose curve; as a rule, active = well fitted curve in the direction sought with a large enough effect in the repeat runs; inconclusive = weak or mixed curves; inactive = no such curve, though single readings can be large; an effect the other way counts as inactive or inconclusive.

How the values were obtained:
[1] = qHTS assay for small molecule agonists of the p53 signaling pathway (AID 651631; calls by dose curve; note: nearly all actives have a fitted effect of over 15% in size); conditions: HCT-116 p53RE-bla reporter, beta-lactamase FRET ratio, 16 h; series mostly up to 73.3 µM
In short: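 Beta-lactamase reporter activity under p53 response elements was quantified in HCT-116 cells by FRET fluorescence, following 16 h incubation with test compounds at 37 °C and 2 h substrate development at room temperature.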

[2] = qHTS assay for small molecules that induce genotoxicity in human embryonic kidney cells expressing luciferase-tagged ATAD5 (AID 651632); conditions: HEK293T ATAD5-luciferase induction, 16 h; series mostly up to 83.3 µM; note: nearly all actives have a fitted effect of over 15% in size
In short: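 Luminescence read-out: after 16 hr compound exposure at 37C, ATAD5-luciferase HEK293T cells received Amplite, 30 min RT, then CCD imaging. A rise in signal marks genotoxic stress.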

[3] = qHTS assay for small molecule agonists of the p53 signaling pathway - cell viability (AID 651633; calls by dose curve; note: nearly all actives have a fitted effect of over 30% in size); conditions: p53RE-bla HCT-116 viability, ATP luminescence, 16 h; series mostly up to 83.3 µM
In short: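 Viability counter-read: CellTiter-Glo luminescence (30 min, room temperature) in the same p53RE-bla plates. These plates had been exposed to compounds for 16 h at 37 C.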

[4] = qHTS assay for small molecules that induce genotoxicity in human embryonic kidney cells expressing luciferase-tagged ATAD5 - cell viability (AID 651634; calls by dose curve; note: nearly all actives have a fitted effect of over 25% in size); conditions: HEK293T ATAD5-luc cells viability, CellTiter-Fluor, 15.5 h; series mostly up to 83.3 µM
In short: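 HEK293T ATAD5-luc cells, 2,000/well; compound 15.5 hr, 37C/5% CO2; CellTiter-Fluor 30 min, 37C; fluorescence read.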

[5] = qHTS assay for small molecule disruptors of the mitochondrial membrane potential - cell viability (AID 720634; calls by dose curve;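 note: human HepG2 liver cancer cells; nearly all actives have a fitted effect of over 20% in size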); conditions: HepG2 viability, ATP luminescence (CellTiter-Glo), 1 h; series mostly up to 83.2 µM
In short: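 Luminescence from CellTiter-Glo (ATP content) gave viability in HepG2 cells, read in the same wells as the MMP dye assay after 1 hr compound exposure at 37 C.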

[6] = qHTS assay for small molecule disruptors of the mitochondrial membrane potential (AID 720635); conditions: HepG2 mitochondrial membrane potential, Mito-MPS dye ratio; series mostly up to 83.2 µM
In short: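 Mitochondrial membrane potential tracked with Mito-MPS dye, red aggregates (ex 540/em 590 nm) against green monomers (ex 490/em 535 nm). Compound treatment 1 hr at 37C, dye 30 min in HepG2.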

[7] = qHTS assay to test for compound auto fluorescence at 590 nm (red) in HepG2 cells (AID 720674); conditions: HepG2 autofluorescence, red 540/590 nm, 1 h; series mostly up to 46 µM
In short: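 Red autofluorescence (Ex/Em 540/590 nm, Rose Bengal sodium equivalents) was measured in HepG2 cells, 2,000 per well in MEM plus 10% FBS, plated overnight at 37 C. Readings were taken 1 hr after adding 23 nL compound or DMSO, at 37 C and 5% CO2.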

[8] = qHTS assay to test for compound auto fluorescence at 535 nm (green) in HepG2 cells (AID 720675); conditions: green autofluorescence 485/535 nm, 1 h; series mostly up to 46 µM
[9] = qHTS assay to test for compound auto fluorescence at 460 nm (blue) in HEK293 cells (AID 720678); conditions: blue autofluorescence 405/460 nm; series mostly up to 46 µM
In short: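 After cell attachment (4-5 hr, 37C), compounds were pinned onto HEK293 monolayers in 10% dialyzed FBS medium. The blue channel (405/460 nm) was read following overnight culture. Equivalency was calculated against triamterene.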

[10] = qHTS assay to test for compound auto fluorescence at 590 nm (red) in HEK293 cells (AID 720679); conditions: red autofluorescence 540/590 nm; series mostly up to 46 µM
In short: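 Plates of HEK293 cells (10% dialyzed FBS) are treated with 23 nL compound or DMSO vehicle after a 4-5 hr attachment period, incubated overnight at 37C, and read for red fluorescence at 540/590nm.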

[11] = qHTS assay to test for compound auto fluorescence at 535 nm (green) in HEK293 cells (AID 720680); conditions: green autofluorescence 485/535 nm; series mostly up to 46 µM
[12] = qHTS assay to test for compound auto fluorescence at 460 nm (blue) in HEK293 cell free culture (AID 720681); conditions: cell-free medium, autofluorescence 405/460 nm (blue); series mostly up to 46 µM
In short: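 Blue fluorescence (Ex 405/Em 460 nm, triamterene-equivalent) was read immediately after pin transfer of compound or DMSO into medium (DMEM, 10% FBS) without cells.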

[13] = qHTS assay to test for compound auto fluorescence at 535 nm (green) in HEK293 cell free culture (AID 720682); conditions: cell-free medium, green autofluorescence 485/535 nm, hits give high values; series mostly up to 46 µM
In short: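 Each library compound, or DMSO control, is added by pintool to medium alone, comprising DMEM and 10% FBS. Emission at 535 nm following 485 nm excitation is quantified against fluorescein.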

[14] = qHTS assay to test for compound auto fluorescence at 590 nm (red) in HEK293 cell free culture (AID 720683); conditions: cell-free medium autofluorescence, Ex540/Em590 red; series mostly up to 46 µM
In short: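 Red-channel autofluorescence of compounds in culture medium (DMEM, 10% FBS), no cells, measured at 540/590 nm. Rose Bengal sodium is the reference fluorophore for equivalence.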

[15] = qHTS assay to test for compound auto fluorescence at 460 nm (blue) in HepG2 cell free culture (AID 720685); conditions: Cell-free culture medium, blue autofluorescence 405/460 nm; series mostly up to 46 µM
In short: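 Cell-free plates of MEM plus 10% FBS received 23 nL compound or DMSO vehicle; blue-channel (405/460 nm) intensity scored against triamterene as reference fluorophore.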

[16] = qHTS assay to test for compound auto fluorescence at 535 nm (green) in HepG2 cell free culture (AID 720686); conditions: Cell-free medium, green autofluorescence 485/535 nm; series mostly up to 46 µM
[17] = qHTS assay to test for compound auto fluorescence at 460 nm (blue) in HepG2 cells (AID 720687); conditions: autofluorescence 405/460 nm, 1 h; series mostly up to 46 µM
In short: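 Blue-channel autofluorescence (Ex/Em 405/460 nm, triamterene-equivalent) was measured after 1 hr compound exposure at 37 C, 5% CO2. Cells were HepG2, plated overnight at 37 C in MEM plus 10% FBS.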

[18] = biological target: Glucocorticoid receptor (Homo sapiens) (UniProt P04150); assay: qHTS assay to identify small molecule agonists of the glucocorticoid receptor (GR) signaling pathway (AID 720691; active = well fitted activation curve with a large enough effect in the signal ratio in the repeat runs, not every such curve was filed as active; the % refers to the signal ratio); conditions: GR-bla HeLa, beta-lactamase reporter ratio, 18 h; series mostly up to 62.4 µM
Sequence of Glucocorticoid receptor (Homo sapiens) (P04150 whole entry, looked up): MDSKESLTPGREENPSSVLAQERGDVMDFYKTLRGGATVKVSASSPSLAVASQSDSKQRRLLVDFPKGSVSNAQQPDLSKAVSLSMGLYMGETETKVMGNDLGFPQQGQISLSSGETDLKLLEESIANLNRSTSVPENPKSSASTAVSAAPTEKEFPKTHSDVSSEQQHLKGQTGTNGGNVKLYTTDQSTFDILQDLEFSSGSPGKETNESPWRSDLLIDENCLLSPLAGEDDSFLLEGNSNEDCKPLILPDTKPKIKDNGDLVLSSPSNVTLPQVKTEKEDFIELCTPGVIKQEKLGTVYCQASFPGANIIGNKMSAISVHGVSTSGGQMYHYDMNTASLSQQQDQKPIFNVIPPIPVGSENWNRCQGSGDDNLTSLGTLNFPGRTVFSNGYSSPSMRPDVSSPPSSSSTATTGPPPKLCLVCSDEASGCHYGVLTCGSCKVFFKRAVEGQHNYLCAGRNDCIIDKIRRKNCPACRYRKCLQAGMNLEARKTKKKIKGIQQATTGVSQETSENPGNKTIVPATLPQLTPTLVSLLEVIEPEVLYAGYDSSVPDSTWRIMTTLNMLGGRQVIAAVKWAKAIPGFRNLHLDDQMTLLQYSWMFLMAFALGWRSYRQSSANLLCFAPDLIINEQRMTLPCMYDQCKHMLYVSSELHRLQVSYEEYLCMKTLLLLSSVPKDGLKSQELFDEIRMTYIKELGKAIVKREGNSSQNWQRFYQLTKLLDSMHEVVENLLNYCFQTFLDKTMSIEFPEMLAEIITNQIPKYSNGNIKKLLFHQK
In short: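 HeLa GR-bla reporter line; cells pre-incubated 4 h, compound in DMSO 18 h at 37 C; LiveBLAzer B/G FRET substrate 2 h RT; fluorescence intensity read-out.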

[19] = biological target: Glucocorticoid receptor (Homo sapiens) (UniProt P04150); assay: qHTS assay to identify small molecule antagonists of the glucocorticoid receptor (GR) signaling pathway (AID 720692; active = well fitted inhibition curve with a large enough effect in the signal ratio in the repeat runs, not every such curve was filed as active; the % refers to the signal ratio); conditions: GR-bla HeLa, beta-lactamase FRET ratio, dexamethasone-stimulated, 18 h; series mostly up to 58.5 µM
In short: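 Read-out: beta-lactamase FRET substrate fluorescence, 2 h at room temperature, in HeLa cells stably carrying a GRE-driven bla reporter. Compounds were co-incubated with 5 nM dexamethasone agonist (final) for 18 h at 37 C.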

[20] = qHTS assay to test for compound auto fluorescence at 590 nm (red) in HepG2 cell free culture (AID 720684); conditions: cell-free medium autofluorescence, red 540/590 nm; series mostly up to 46 µM
In short: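 No cells present: MEM + 10% FBS only. Compound pinned in, red label read (540/590 nm). Activity = fluorescence equivalent to Rose Bengal sodium.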
% is set by controls: 0 for no effect and ±100 for the full control effect.

CO[Si](CCCOCC1CO1)(OC)OC (centres undefined)
inactive: outcome [1] | Potency [2] | outcome [3] | Potency [4] | Potency [5] | Potency [6] | outcome [7] | outcome [8] | outcome [9] | outcome [10] | outcome [11] | outcome [12] | outcome [13] | outcome [14] | outcome [15] | outcome [16] | outcome [17] | Potency [18] | Potency [19]

N=C(N)c1ccc(OCCCOc2ccc(C(=N)N)cc2)cc1
inactive: outcome [1] | Potency [2] | outcome [3] | Potency [4] | Potency [5] | Potency [6] | outcome [7] | outcome [8] | outcome [9] | outcome [10] | outcome [11] | outcome [12] | outcome [13] | outcome [14] | outcome [20] | outcome [15] | outcome [16] | outcome [17]

CCCCCCCCCCCCCC=O
inactive: activation [1] -3.36% [at 8.3 µM] | activation [2] 2.51% [at 8.08 µM] | activity change, negative = cytotoxicity [3] 18.4% [at 8.08 µM] | activity, negative = cytotoxicity [4] 13.3% [at 8.08 µM] | activity change, negative = cytotoxicity [5] 12.2% [at 8.08 µM] | ratio activity, negative = MMP loss [6] 25.8% [at 8.08 µM] | fluorescence, relative to Rose Bengal [7] 0.0167% [at 3.72 µM] | fluorescence, % of fluorescein control [8] 0.0875% [at 3.72 µM] | fluorescence, % of triamterene [9] -0.166% [at 3.72 µM] | fluorescence, % of fluorescent control [10] -0.804% [at 3.72 µM] | fluorescence, % of fluorescein [11] 0.0656% [at 3.72 µM] | fluorescence, % of fluorescent control [12] -0.0434% [at 3.72 µM] | activity change [13] -0.0074% [at 3.72 µM] | fluorescence, % of fluorescent control [14] 0.0516% [at 3.72 µM] | fluorescence, % of Rose Bengal [20] 0.0058% [at 3.72 µM] | fluorescence, % of fluorescent control [15] -0.0093% [at 3.72 µM] | fluorescence, % of fluorescein control [16] 0.0349% [at 3.72 µM] | fluorescence, % of fluorescent control [17] -0.0327% [at 3.72 µM]

O=C(O)COc1nn(Cc2ccccc2)c2ccccc12
inactive: outcome [1] | Potency [2] | outcome [3] | Potency [4] | Potency [5] | Potency [6] | outcome [7] | outcome [8] | outcome [9] | outcome [10] | outcome [11] | outcome [12] | outcome [13] | outcome [14] | outcome [20] | outcome [15] | outcome [16] | outcome [17] | Potency [18] | Potency [19]

CN(C)CCCSc1ccccc1NC(=O)/C=C/c1ccccc1
inactive: outcome [1] | Potency [2] | outcome [3] | Potency [4] | Potency [5] | Potency [6] | outcome [7] | outcome [8] | outcome [9] | outcome [10] | outcome [11] | outcome [12] | outcome [13] | outcome [14] | outcome [20] | outcome [16] | outcome [17] | Potency [18] | Potency [19]

CCCN(CCC)CCc1cccc2c1CC(=O)N2
inactive: outcome [1] | Potency [2] | outcome [3] | Potency [4] | Potency [5] | Potency [6] | outcome [7] | outcome [8] | outcome [9] | outcome [10] | outcome [11] | outcome [12] | outcome [13] | outcome [14] | outcome [20] | outcome [16] | outcome [17]

C[C@](N)(Cc1ccc(O)cc1)C(=O)O
inactive: outcome [1] | Potency [2] | outcome [3] | Potency [4] | Potency [5] | Potency [6] | outcome [7] | outcome [8] | outcome [9] | outcome [10] | outcome [11] | outcome [12] | outcome [13] | outcome [14] | outcome [15] | outcome [16] | outcome [17] | Potency [18]
